# Laboratory results reported in publication PMC5836133, “The intracellular immune receptor Rx1 regulates the DNA-binding activity of a Golden2-like transcription factor”.
# The full ranking holds about 16,000 sequences; the median of “e-score” is about -0.044, and the highest 2% start at about 0.38. This excerpt belongs to a sample that is enriched for the highest values.
# Molecular target: T1, GST-NbGlk1(82-244) (Nicotiana benthamiana)
# T1 chain: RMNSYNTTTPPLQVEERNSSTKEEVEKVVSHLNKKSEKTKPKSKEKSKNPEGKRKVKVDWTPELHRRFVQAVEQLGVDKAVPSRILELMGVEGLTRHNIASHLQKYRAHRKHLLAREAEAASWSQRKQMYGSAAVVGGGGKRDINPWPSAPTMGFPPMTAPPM
# Assay: protein-binding microarray; NbGlk1 is a Golden2-like transcription factor of Nicotiana benthamiana; high values mean tight binding
# Settings: protein: recombinant; tags: GST (pTH6838); dsDNA, one strand shown
row,Sequence,binding signal [E-score]
1,ACAATCCT,0.302 ± 0.0343
2,AACAGGAA,0.207 ± 0.0723
3,ATAATCAG,0.222 ± 0.0278
4,AAATTCGA,0.219 ± 0.058
5,AACGGATT,0.392 ± 0.0181
6,ATAGATTG,0.327 ± 0.0261
7,AAATCTAA,0.4499 ± 0.000584
8,CAATCCGC,0.305 ± 0.107
9,CAAATCTG,0.43 ± 0.00733
10,AGCGCAAT,0.303 ± 0.0261
11,ATATCTCG,0.435 ± 0.0109
12,AGATTTAT,0.261 ± 0.0998
13,ATCTGATC,0.329 ± 0.0755
14,ATGAAAAT,0.321 ± 0.0714
15,ATATGAAG,0.207 ± 0.0492
16,ACGGAAAT,0.345 ± 0.0654
17,ATAATCCC,0.212 ± 0.0485
18,ATAGGAAT,0.275 ± 0.0501
19,AATCCTGC,0.356 ± 0.0181
20,ATTCCTTG,0.228 ± 0.115
21,ATTACTAG,0.207 ± 0.0664
22,ACGAGAAT,0.31 ± 0.0433

row,Sequence,binding signal [E-score]
1,ATATTAGA,0.212 ± 0.0145
2,AGAGATCC,0.346 ± 0.0193
3,ATCTAAGA,0.26 ± 0.0102
4,AAATCGTA,0.373 ± 0.0227
5,ATTGCGCG,0.378 ± 0.00773
6,AATCTAAC,0.413 ± 0.0271
7,CAAAGATA,0.225 ± 0.0785
8,AATCTCGG,0.429 ± 0.00874
9,AAATATCC,0.42 ± 0.011
10,AGTATCTG,0.339 ± 0.041
11,AATAAGAT,0.3 ± 0.0136
12,ATTCTAAA,0.221 ± 0.0153
13,ATATTCAA,0.213 ± 0.11
14,CAGATTCC,0.473 ± 0.0158
15,CAATCGGA,0.227 ± 0.013
16,AGATTTAG,0.276 ± 0.0684
17,ATTCGGTA,0.241 ± 0.0544
18,AAGCGATC,0.294 ± 0.0444
19,ATGTAGTA,0.223 ± 0.0748
20,AAAATTCG,0.282 ± 0.0182
21,AAGCGAAT,0.291 ± 0.0479
22,AGGATTAT,0.31 ± 0.0692

row,Sequence,binding signal [E-score]
1,ATCGCAGA,0.23 ± 0.0112
2,CAAATTCA,0.203 ± 0.0475
3,AGATTGCT,0.426 ± 0.00629
4,ACCGGATC,0.21 ± 0.0564
5,ATCCTCTA,0.342 ± 0.0176
6,ACTGCGAT,0.208 ± 0.0497
7,ATCCCAAG,0.206 ± 0.0761
8,AACACGAT,0.237 ± 0.0225
9,AATCCGAG,0.384 ± 0.0199
10,AGTGCGAT,0.313 ± 0.00866
11,AGATCCCT,0.298 ± 0.00953
12,CAAATCAA,0.228 ± 0.037
13,AAATATAT,0.326 ± 0.0239
14,AATCCGTG,0.322 ± 0.0593
15,AGATCCAA,0.262 ± 0.127
16,ATTCTGCG,0.217 ± 0.0166
17,ATTTCAAG,0.23 ± 0.00665
18,ATTTCTAC,0.285 ± 0.0555
19,AATAGATT,0.406 ± 0.0231
20,CAAATATG,0.212 ± 0.061
21,AAGATTCC,0.46 ± 0.0101
22,AAATCCTC,0.414 ± 0.051

row,Sequence,binding signal [E-score]
1,ATCTTAGA,0.243 ± 0.155
2,CAGATCCC,0.266 ± 0.0242
3,AATTTAAA,0.226 ± 0.0725
4,AATCCCCG,0.362 ± 0.0401
5,AATTGAAA,0.226 ± 0.0522
6,AATCGATT,0.353 ± 0.0155
7,ATCGCGAA,0.323 ± 0.0256
8,AATCAAGA,0.308 ± 0.0329
9,ATATAAAA,0.212 ± 0.0169
10,AGGAATCG,0.295 ± 0.0158
11,AGAAATCA,0.3794 ± 0.00281
12,ATCTGTTG,0.301 ± 0.07
13,ATCCGGAC,0.272 ± 0.0502
14,ATTCTCCC,0.255 ± 0.0215
15,AAATTTAT,0.22 ± 0.0544
16,AAATATAG,0.237 ± 0.00681
17,AGAATATA,0.267 ± 0.0326
18,ATTCGCTC,0.231 ± 0.0553
19,AATCTCGA,0.436 ± 0.00491
20,AACGATAT,0.29 ± 0.015
21,AATCACCA,0.26 ± 0.00706
22,AGATTATA,0.31 ± 0.0066

row,Sequence,binding signal [E-score]
1,CAAATCGC,0.32 ± 0.038
2,ATAACGAT,0.216 ± 0.0183
3,AATCAACA,0.259 ± 0.102
4,AAATATGA,0.226 ± 0.0549
5,ATGATTTC,0.387 ± 0.0129
6,AATTGCGC,0.227 ± 0.0136
7,AATACGAA,0.205 ± 0.0658
8,ATCGAGAT,0.327 ± 0.0101
9,AATCTCTA,0.3774 ± 0.00278
10,ATTTCGTC,0.303 ± 0.0104
11,AATCTCAT,0.4204 ± 0.00133
12,AGATCGGA,0.277 ± 0.0345
13,AAAGATCC,0.292 ± 0.0246
14,ATATTTGC,0.338 ± 0.0673
15,AGGGGATC,0.316 ± 0.0502
16,ACGGGGAT,0.214 ± 0.115
17,AATCTCCT,0.4008 ± 0.00273
18,ACCCAGAT,0.247 ± 0.0788
19,AATCCTCC,0.375 ± 0.00794
20,AGATCTAA,0.303 ± 0.0304
21,ATAGGATC,0.255 ± 0.0193
22,AATCAGAG,0.229 ± 0.0948
